Laboratory results from PubChem BioAssay (Tox21).
Several values for one entry are separate records, joined by “and”; a condition that tells them apart may be missing. Equal entries are not always repeated. Results filed as inconclusive are left out. Entries that show only a call come without a potency. Where a structure was tested more than once in an assay, its records may differ in their call. Activity calls are given as the source filed them. Unless noted, the call rests on the fitted dose curve; in most records, active means well fitted curve in the direction sought with a large enough effect in the repeat runs; inconclusive means weak or mixed curves; inactive means no such curve, though single readings can be large; an effect the other way counts as inactive or inconclusive.

What was measured:
[1] = qHTS assay to identify small molecule agonists of the hypoxia (HIF-1) signaling pathway - cell viability counter screen (AID 1224844; calls by dose curve; further: nearly all actives have a fitted effect of over 50% in size; further: potency means the concentration at half of the fitted maximal effect)
Method in brief: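 Tox21 10K compounds were added to HRE-bla ME-180 cells (0.5% dialyzed FBS) and incubated 17 hrs at 37C; ATP-based CellTiter-Glo luminescence then reported cell viability in the same wells.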

[2] = qHTS assay to identify small molecule agonists of H2AX (AID 1224845; active means well fitted activation curve with a large enough effect in the signal ratio in the repeat runs, not every such curve was filed as active; the % refers to the signal ratio)
Method in brief: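 Wild-type CHO-K1 cells plated overnight, then exposed 3 hr at 37C to compounds at 15 concentrations (0.76% DMSO). Lysed, then HTRF anti-pH2AX(S139)-cryptate/anti-H2AX-d2 detection after 24 hr at room temperature; emissions 665 and 620 nm.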

[3] = qHTS assay to identify small molecule agonists of the hypoxia (HIF-1) signaling pathway (AID 1224846; active means well fitted activation curve with a large enough effect in the signal ratio in the repeat runs, not every such curve was filed as active; the % refers to the signal ratio)
Method in brief: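 Steps: seed ME-180 HRE-bla cells (2,000/well, 0.5% dialyzed FBS); incubate 5 hrs at 37C; pin-transfer compounds or DMSO; incubate 17 hrs; add LiveBLAzer B/G substrate CCF4-AM; measure reporter activation by FRET.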

[4] = qHTS assay to identify small molecule agonists of H2AX - cell viability counter screen (AID 1224847; calls by dose curve; further: nearly all actives have a fitted effect of over 30% in size; further: potency means the concentration at half of the fitted maximal effect)
Method in brief: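 Quantitative HTS viability measurement: CHO-K1 wild-type cells in serum (10% FBS) medium, short 3 hr drug exposure at 37C with 0.76% DMSO, CellTiter-Glo luminescent detection.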

[5] = qHTS RealTime-Glo MT Cell Viability Assay in HepG2 cells - 24 hour (AID 1224867); further: nearly all actives have a fitted effect of over 50% in size
Method in brief: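 Viability was tracked continuously by NanoLuc luminescence from prosubstrate reduced by living HepG2 cells, at successive time points over 40 h of compound exposure. Cells with reagent were preincubated 5 h at 37 °C before compound addition.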

[6] = qHTS RealTime-Glo MT Cell Viability Assay in HEK293 cells - 32 hour (AID 1224868); further: nearly all actives have a fitted effect of over 50% in size; further: potency means the concentration at half of the fitted maximal effect
Method in brief: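 Viability tracked continuously by luminescence as live cells reduce a prosubstrate for NanoLuc; HEK293 cells preincubated 5 h, compound-treated at 37 C, and read at 0, 8, 16, 24, 32 and 40 h.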

[7] = A CellTox Green Cytotoxicity Assay to monitor cytotoxicity in HEK293 cells - 0 hour (AID 1224869); further: nearly all actives have a fitted effect of over 50% in size
Method in brief: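 Cytotoxicity was tracked continuously in HEK293 cells by a DNA-binding dye excluded from viable cells. Compounds were transferred in DMSO 5 h after seeding; fluorescence was recorded at intervals up to 40 h.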

[8] = qHTS RealTime-Glo MT Cell Viability Assay in HepG2 cells - 40 hour (AID 1224870); further: nearly all actives have a fitted effect of over 50% in size; further: potency means the concentration at half of the fitted maximal effect
Method in brief: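 HepG2 cells mixed with RealTime-Glo MT reagents (NanoLuc plus cell-permeant prosubstrate) were seeded at 600 cells/well, incubated 5 h at 37 C/5% CO2, then pinned with compounds in DMSO; nonlytic luminescence tracked viability during 40 h treatment.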

[9] = qHTS assay to identify small molecule antagonists of the estrogen related receptor (ERR) signaling pathway from Tox21 library (AID 1224848); further: nearly all actives have a fitted effect of over 50% in size; further: potency means the concentration at half of the fitted maximal effect
Method in brief: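 Screening used an ERR reporter line supplied by NTP, exposed for 18 h at 37 C to library compounds delivered in DMSO. Signal was luciferase luminescence developed with ONE-Glo at room temperature for 30 min.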

[10] = qHTS assay to identify small molecule agonists of the estrogen related receptor (ERR) signaling pathway from Tox21 library (AID 1224849; calls by dose curve; further: nearly all actives have a fitted effect of over 15% in size); conditions: ERR reporter cell line, ONE-Glo luciferase, 18 h; at 92.4 µM (top of the series) unless noted
Method in brief: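 Agonist signal is luciferase luminescence from an ERR reporter cell line treated 18 h at 37 C with DMSO-dissolved compounds, read 30 min after ONE-Glo addition at room temperature.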

| SMILES | Potency [1] | Potency [2] | outcome [3] | Potency [4] | Potency [5] | Potency [6] | Potency [7] | Potency [8] | Potency [9] | activity change, positive = activation [10] |
| --- | --- | --- | --- | --- | --- | --- | --- | --- | --- | --- |
| NNC(=O)c1cccnc1 | inactive | inactive | inactive | inactive | inactive | inactive | inactive | inactive |  |  |
| CC(C)N(CCC(C(N)=O)(c1ccccc1)c1ccccn1)C(C)C (stereo unspecified) | inactive | inactive |  | inactive | inactive | inactive | inactive |  | inactive | 2.39% [at 42.5 µM] (inactive) |
| CCC(Br)(CC)C(=O)NC(N)=O | inactive | inactive | inactive | inactive | inactive | inactive | inactive | inactive |  |  |
| CCCCC(CC)COP(=O)(Oc1ccccc1)Oc1ccccc1 (stereo unspecified) | inactive | inactive | inactive |  | inactive | inactive | inactive | inactive |  |  |
| CNC(C)Cc1ccccc1OC (stereo unspecified) | inactive | inactive | inactive | inactive | inactive | inactive | inactive | inactive |  |  |
| O=C1C(Cl)C(CCl)CN1c1cccc(C(F)(F)F)c1 (stereo unspecified) | inactive | inactive | inactive |  | inactive | 24.5 µM (active) | inactive |  |  | -29.4% (inactive) |
| CCCCc1c(C)nc(NCC)nc1OS(=O)(=O)N(C)C | inactive | inactive | inactive |  | inactive | 11 µM (active) | inactive | inactive | 30.6 µM (active) | -48.3% (inactive) |
| CCOP(=O)(OCC)O/C(=C/Cl)c1ccc(Cl)cc1Cl | inactive | inactive | inactive |  |  | 21.9 µM (active) | inactive |  | 6.86 µM (active) | -61.6% (inactive) |
| COP(=S)(OC)Oc1cc(Cl)c(I)cc1Cl | inactive | inactive | inactive |  | inactive | inactive | inactive | inactive |  |  |
| Brc1ccc(Oc2ccccc2)cc1 | inactive | inactive | inactive |  | inactive | inactive | inactive | inactive | inactive | -18.4% (inactive) and 0.436% (inactive) |
| C=CC(=O)OC(C)(C)C | inactive | inactive | inactive | inactive |  | inactive | inactive | inactive |  |  |
| Cl/C=C\Cl | inactive | inactive | inactive | inactive | inactive | inactive | inactive | inactive |  |  |
| Clc1cccc2ccccc12 | inactive | inactive | inactive | inactive | inactive | inactive | inactive | inactive |  |  |
| O=C(C(Cl)(Cl)Cl)C(Cl)(Cl)Cl | inactive | inactive | inactive | inactive |  | inactive | inactive | inactive |  |  |
| O=S(=O)(Cl)c1ccccc1 | inactive | inactive | inactive | inactive | inactive | inactive | inactive | inactive |  |  |
| C=CCOC(C)=O | inactive | inactive | inactive | inactive |  | inactive | inactive | inactive |  |  |
| CCCCCCC#N | inactive | inactive | inactive | inactive |  | inactive | inactive |  |  |  |
| NC(=O)C(Cl)(Cl)Cl | inactive | inactive | inactive | inactive | inactive | inactive | inactive | inactive |  |  |
| CC(C)O.CC(C)O.OCCN(CCO)CCO.OCCN(CCO)CCO.[Ti] | inactive | inactive | inactive |  | inactive | inactive | inactive | inactive |  |  |
| CCOS(C)(=O)=O | inactive | inactive | inactive | inactive | inactive | inactive | inactive | inactive |  |  |

| SMILES | Potency [1] | Potency [2] | outcome [3] | Potency [4] | Potency [5] | Potency [6] | Potency [7] | Potency [8] | Potency [9] | activity change, positive = activation [10] |
| --- | --- | --- | --- | --- | --- | --- | --- | --- | --- | --- |
| CCOP(O)OCC | inactive | inactive | inactive |  | inactive | inactive | inactive | inactive |  |  |
| CNP(=O)(OC)Oc1ccc(C(C)(C)C)cc1Cl (stereo unspecified) | inactive | inactive | inactive |  |  |  | inactive | inactive | 48.6 µM (active) | -37.4% (inactive) |
| Cc1ccccc1C(=O)Nc1cccc(OC(C)C)c1 | 27.5 µM (active) | inactive | inactive |  | inactive |  | inactive | inactive |  |  |
| CCOC(=O)CBr | inactive | inactive | inactive | inactive |  |  | inactive | inactive |  |  |
| CCOc1nc(F)cc2nc(S(=O)(=O)Nc3c(Cl)cccc3Cl)nn12 | inactive | inactive | inactive |  |  | inactive | inactive |  |  |  |
| O=NN1CCCCCC1 | inactive | inactive | inactive | inactive | inactive | inactive | inactive | inactive |  |  |
| ClCC(Br)CBr (stereo unspecified) | inactive | inactive |  | inactive | inactive | inactive | inactive |  |  |  |
| ClCCCCBr | inactive | inactive |  | inactive | inactive | inactive | inactive | inactive |  |  |
| CC1(C)[C@H](C=C(Cl)Cl)[C@@H]1C(=O)O[C@@H](C#N)c1cccc(Oc2ccccc2)c1 | inactive | inactive |  | inactive | inactive | inactive | inactive | inactive |  |  |
| CC(C)N(C(=O)COc1nnc(C(F)(F)F)s1)c1ccc(F)cc1 | inactive | inactive |  | inactive |  |  | inactive |  | 54.5 µM (active) | -34.1% (inactive) |
| C=CC(=O)NCNC(=O)C=C | inactive | inactive |  | inactive | inactive | inactive | inactive | inactive | inactive | 36.6% (active) |
| CCn1cc[n+](C)c1 | inactive | inactive |  | inactive and 102 µM (active) | inactive | inactive and 1.75 µM (active) | inactive | inactive and 44 µM (active) |  |  |
| O=C(O)C1(c2ccc3c(c2)OC[C@H](Cc2ccc(-c4ccccc4)cc2)[C@H]3O)CCCC1 | 17.4 µM (active) | inactive |  | 101 µM (active) |  |  | inactive | inactive | 61.1 µM (active) | -42.3% (inactive) |
| CCBr | inactive | inactive |  | inactive | inactive | inactive | inactive | inactive | inactive | 6.77% (inactive) |
| CN1C[C@H](CNC(=O)OCc2ccccc2)C[C@@H]2c3cccc4c3c(cn4C)C[C@H]21 | inactive | inactive |  | inactive |  | 21.3 µM (active) | inactive |  |  |  |
| CN1C(=O)NC(=O)C(C)(C2=CCCCC2)C1=O (stereo unspecified) | inactive | inactive |  | inactive | inactive | inactive | inactive | inactive |  |  |
| CC(C)(C)c1cc([N+](=O)[O-])cc([N+](=O)[O-])c1O | inactive | inactive |  | inactive | inactive |  | inactive |  |  |  |
| O=C(O)CC(Cl)C(=O)O (stereo unspecified) | inactive | inactive |  | inactive | inactive | inactive | inactive | inactive | inactive | 7% (inactive) |
| CCCCCCCCCC(=O)O[C@H]1CC[C@H]2[C@@H]3CCC4=CC(=O)CC[C@@H]4[C@H]3CC[C@]12C | inactive | inactive |  | inactive | inactive | inactive | inactive | inactive |  |  |
| S=C=NCc1ccccc1 | inactive | inactive |  | inactive | inactive | 44.1 µM (active) | inactive | inactive | inactive | -18.1% (inactive) |
